Source: PubChem
BL2 CD40 inh: CD40 pathway inhibition in BL2 cells; inhibition, % at 10 µM; AID 1053188; BL2 NF-kB luciferase reporter, CD40L-induced, 4 h; 0.94% of 83,000 active;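 active = mean inhibition of at least 50% with a set share of replicates also reaching that level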;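 note: 0% = neutral control wells and 100% = IKK inhibitor VII at 50 µM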
* hit, by the source's call; ! = a repeat was not active; [ ] = another dose, or the depositor's remark. Only a selection was taken, and hits are over-represented in it overall.

SMILES	BL2 CD40 inh
C[C@@H]1CN([C@H](C)CO)C(=O)c2c(c3ccccc3n2C)-c2ccccc2CO[C@@H]1CN(C)C(=O)Nc1cccc(Cl)c1Cl	38[25 µM]
CCCNC(=O)N1[C@H](C#N)[C@@H](c2ccc(/C=C/c3ccccc3)cc2)[C@H]1CO	30[25 µM]
N#C[C@H]1[C@H](c2ccccc2-c2ccccc2)[C@@H](CO)N1C(=O)NC1CCCCC1	4
CN1c2ccc(-c3cccc(F)c3)cc2[C@@H]2[C@@H](CCN2C(=O)C2CC2)[C@@H]1CO	20
COc1ccccc1CNC(=O)C[C@H]1C[C@@H]2c3cc(NC(=O)c4ccc5c(c4)OCO5)ccc3O[C@@H]2[C@@H](CO)O1	7[25 µM]
NC1=NN=C(c2ccc3c(c2)OCCO3)CS1	52*
COc1ccc(S(=O)(=O)N(C)C[C@@H]2Oc3c(cccc3N(C)C)C(=O)N([C@H](C)CO)C[C@@H]2C)cc1	5[25 µM]
CO[C@@H](CN(C)Cc1ccc2c(c1)OCO2)[C@H](C)CN(C(=O)c1ccccc1)[C@@H](C)CO	0[25 µM]
Cc1ccc(-c2ccc([C@H]3[C@H](CO)N4CCCCN(C(=O)Nc5cccc(F)c5)C[C@@H]34)cc2)cc1	23
Cc1cc(=O)n(CC(=O)O)c2ccccc12	3
CN1C(=O)c2cc(NC(=O)C3CCCC3)ccc2OC[C@H]2O[C@H](CC(=O)NCc3ccccc3F)CC[C@@H]21	5
CC1Cc2ccccc2N1C(=O)c1cnsn1 (stereo unspecified)	7
O=C(/C=C\Nc1ccccc1Br)c1ccc2c(c1)OCO2	57*
C=C1CC(Cn2cc(Br)c(=O)[nH]c2=O)(c2ccc(-c3ccccc3)cc2)OC1=O (stereo unspecified)	64*
C[C@@H]1C[C@H]2[C@@H]3C[C@H](F)C4=CC(=O)C=C[C@]4(C)[C@@]3(F)[C@@H](O)C[C@]2(C)[C@@]1(O)C(=O)COC(=O)C(C)(C)C	33
COc1cccc(NC(=O)N(C)C[C@H]2Oc3ncc(/C=C/c4ccccc4)cc3C(=O)N([C@H](C)CO)C[C@H]2C)c1	2[25 µM]
Cc1c(C(=O)OC2CCCC2C)[nH]c2c1C(=O)CCC2 (stereo unspecified)	-57
N#Cc1ccccc1COC(=O)c1cc(S(=O)(=O)N2CCOCC2)ccc1F	11
CCCCN(C(=O)Cc1ccc(S(=O)(=O)N2CCOCC2)s1)c1c(N)n(CC(C)C)c(=O)[nH]c1=O	14
C[C@H](NS(=O)(=O)c1ccc(Cl)cc1)C(=O)OCC(=O)Nc1cc(S(=O)(=O)N2CCOCC2)ccc1Cl	4
COCC(=O)N1CCCCN2[C@H](CO)[C@@H](c3ccc(-c4cccc(C)c4)cc3)[C@@H]2C1	-13[25 µM]
COc1cccc(-c2ccc(C3[C@H]4CNC[C@@H]3N4Cc3ccc4c(c3)OCO4)cc2)c1 (stereo partly specified)	-56[25 µM]
CCN(CC(=O)Nc1c(F)cccc1F)C(=O)CCN1C(=O)c2cccc([N+](=O)[O-])c2C1=O	16
CCOC(=O)c1cc(-c2cccs2)[nH]n1	-11
CCCCNC(=O)C1(C)CCN1C(=O)c1cc(-c2cccs2)oc1C (stereo unspecified)	105*
SMILES	BL2 CD40 inh
O=C(c1ccccn1)N1CC=C(c2ccccc2)CC1	-12
CCC1(c2ccccc2)NC(=O)N(CC(=O)NC2CCCCCC2)C1=O (stereo unspecified)	-11
C/C=C/c1ccc([C@H]2[C@@H](CO)N(C(C)=O)[C@H]2CN(CCOC)C(C)=O)cc1	1[25 µM]
Oc1ccc(/C(Cc2ccc3ccccc3n2)=N\Nc2ccccc2)c(O)c1	-39
CCOC(=O)c1c(NC(=O)CN2CCCCC2)sc(CN(C)C)c1-c1ccccc1	23
CC(C)[C@H]1COCc2cn(nn2)CCC[C@H](C)C(=O)N1	-7[25 µM]
O=C(Nc1ccc2[nH]ccc2c1)c1cccs1	-56
O=C(C[C@H]1C=C[C@H](NC(=O)c2cccc(F)c2)[C@H](CO)O1)NCc1ccccc1	1
O=C(Nc1nc2ccccc2s1)c1ccc(OCC2CCCO2)cc1 (stereo unspecified)	56*
N#C[C@H]1[C@H](c2ccccc2C2=CCCCC2)[C@@H](CO)N1S(=O)(=O)c1ccccc1	60*[25 µM]
Cc1ccc(-c2cc(C(=O)N3CCOCC3)c3ccccc3n2)o1	-11
COc1ccc(OCc2ccc(C(=O)N3CCOCC3)cc2)cc1	-23
O=C(NCCc1ccccc1)[C@@H]1[C@@H](CO)[C@@H]2Cn3c(cccc3=O)[C@H]1N2CC1CC1	-1[25 µM]
O=[N+]([O-])c1ccc(S(=O)Cc2ccccc2)c([N+](=O)[O-])c1 (stereo unspecified)	106*
COc1ccc(CN(C)C[C@@H]2Oc3c(NC(=O)c4cnccn4)cccc3C(=O)N([C@@H](C)CO)C[C@H]2C)cc1	-24[25 µM]
CN1CCn2c1nc(N1CCOCC1)nc2=O	4
CCS(=O)(=O)N1CC2(CN(Cc3ccc4c(c3)OCO4)[C@H](CO)c3c2c2ccc(OC)cc2n3C)C1	-4[25 µM]
O=C(NC[C@@H]1[C@H](c2ccccc2)[C@H](CO)N1CC1CCCC1)c1ccncc1	4[25 µM]
N#C[C@H]1[C@H](c2ccccc2C2=CCCCC2)[C@@H](CO)N1C(=O)CN1CCOCC1	-2[25 µM]
C[C@@H]1CN([C@H](C)CO)C(=O)c2c(c3ccccc3n2C)-c2ccccc2CO[C@H]1CN(C)Cc1cccc(C(F)(F)F)c1	76*[25 µM]
O=C(NCCc1ccccc1)c1ccc2nccnc2c1	72*
COc1ccccc1Nc1nc(NCc2ccco2)c2ccccc2n1	-21
C[C@@H]1CN(C)C(=O)Cc2cc(N(C)C)ccc2O[C@@H]1CN(C)C	-5
N#C[C@@H]1[C@H](c2ccc(C#Cc3ccccc3F)cc2)[C@H](CO)N1C(=O)C1CC1	35[25 µM]
O=C1C(Br)=C(c2ccccc2)C(c2ccccc2)=C1c1ccccc1	82*
SMILES	BL2 CD40 inh
Cc1cc(N)c2ccccc2n1	3
O=C(NCCCn1ccnc1)c1ccc2nccnc2c1	13
C[C@@H]1CN([C@@H](C)CO)C(=O)c2c(c3ccccc3n2C)-c2ccccc2CO[C@H]1CN(C)C(=O)c1cc(Cl)cc(Cl)c1	29[25 µM]
Cc1ccccc1OCC(=O)Nc1cccc(C(=O)O)c1	91*
O=C(O)CCSc1nc2ccccc2s1	14
Cn1cnc(S(=O)(=O)N[C@@H]2CC[C@H](CC(=O)NCC3CCCCC3)O[C@H]2CO)c1	12[25 µM]
C[C@@H]1CCCCO[C@H](CN(C)S(=O)(=O)c2ccc(F)cc2)[C@H](C)CN([C@H](C)CO)C(=O)c2cc(NS(C)(=O)=O)ccc2O1	-5
C=C1C(=O)C23C(O)C1CCC2C12CCCC(C)(COC(C)=O)C1C(O)C3(O)OC2 (stereo unspecified)	104*
Cc1noc(C)c1NC(=O)N(C)C[C@H]1Oc2ccc(NC(=O)CCCN(C)C)cc2C(=O)N([C@H](C)CO)C[C@H]1C	-5[25 µM]
CNC(=O)OCc1nc(SSC(C)(C)C)n(C)c1COC(=O)NC	96*
C[C@@H]1CN([C@@H](C)CO)C(=O)c2c(c3ccccc3n2C)-c2ccccc2CO[C@H]1CN(C)Cc1ccc(C(F)(F)F)cc1	11
CCOC(=O)c1sc(N)nc1C(F)(F)F	-15
COCCN(C[C@H]1N[C@H](CO)[C@@H]1c1ccc(-c2cccc(C#N)c2)cc1)C(C)=O	2[25 µM]
COc1ccc(S(=O)(=O)Nc2ccc3c(c2)C(=O)N([C@@H](C)CO)C[C@H](C)[C@@H](CN(C)S(=O)(=O)c2ccc(Cl)cc2)OCCCC[C@@H](C)O3)cc1	38[25 µM]
CCC(=O)N1[C@H](CN(C)C(C)=O)[C@H](c2ccc(-c3cccnc3)cc2)[C@@H]1CO	-2
CCOC(=O)c1c(-c2ccc(C)o2)csc1NC(=O)CN1CCC(C(N)=O)CC1	-6
